Experimental data published in the supplement of paper PMC11732987, “Enantioselective OTUD7B fragment discovery through chemoproteomics screening and high-throughput optimisation” (Communications Chemistry, 2025).

Assays:
Assay in all cases: log2 ratio of Biotin-Ahx-Ub-VS probe labelling (fragment/DMSO); higher = less target engagement (more negative = stronger competition), active = hit call of the paper (q ≤ 0.05, log2 ratio ≤ -1)
Details in all cases: compound concentration: 200 uM; treatment time: 3 h
USP34 = USP34 (UniProt Q70CQ2)
Chain of USP34 (Q70CQ2 whole entry, the tested form may be a part): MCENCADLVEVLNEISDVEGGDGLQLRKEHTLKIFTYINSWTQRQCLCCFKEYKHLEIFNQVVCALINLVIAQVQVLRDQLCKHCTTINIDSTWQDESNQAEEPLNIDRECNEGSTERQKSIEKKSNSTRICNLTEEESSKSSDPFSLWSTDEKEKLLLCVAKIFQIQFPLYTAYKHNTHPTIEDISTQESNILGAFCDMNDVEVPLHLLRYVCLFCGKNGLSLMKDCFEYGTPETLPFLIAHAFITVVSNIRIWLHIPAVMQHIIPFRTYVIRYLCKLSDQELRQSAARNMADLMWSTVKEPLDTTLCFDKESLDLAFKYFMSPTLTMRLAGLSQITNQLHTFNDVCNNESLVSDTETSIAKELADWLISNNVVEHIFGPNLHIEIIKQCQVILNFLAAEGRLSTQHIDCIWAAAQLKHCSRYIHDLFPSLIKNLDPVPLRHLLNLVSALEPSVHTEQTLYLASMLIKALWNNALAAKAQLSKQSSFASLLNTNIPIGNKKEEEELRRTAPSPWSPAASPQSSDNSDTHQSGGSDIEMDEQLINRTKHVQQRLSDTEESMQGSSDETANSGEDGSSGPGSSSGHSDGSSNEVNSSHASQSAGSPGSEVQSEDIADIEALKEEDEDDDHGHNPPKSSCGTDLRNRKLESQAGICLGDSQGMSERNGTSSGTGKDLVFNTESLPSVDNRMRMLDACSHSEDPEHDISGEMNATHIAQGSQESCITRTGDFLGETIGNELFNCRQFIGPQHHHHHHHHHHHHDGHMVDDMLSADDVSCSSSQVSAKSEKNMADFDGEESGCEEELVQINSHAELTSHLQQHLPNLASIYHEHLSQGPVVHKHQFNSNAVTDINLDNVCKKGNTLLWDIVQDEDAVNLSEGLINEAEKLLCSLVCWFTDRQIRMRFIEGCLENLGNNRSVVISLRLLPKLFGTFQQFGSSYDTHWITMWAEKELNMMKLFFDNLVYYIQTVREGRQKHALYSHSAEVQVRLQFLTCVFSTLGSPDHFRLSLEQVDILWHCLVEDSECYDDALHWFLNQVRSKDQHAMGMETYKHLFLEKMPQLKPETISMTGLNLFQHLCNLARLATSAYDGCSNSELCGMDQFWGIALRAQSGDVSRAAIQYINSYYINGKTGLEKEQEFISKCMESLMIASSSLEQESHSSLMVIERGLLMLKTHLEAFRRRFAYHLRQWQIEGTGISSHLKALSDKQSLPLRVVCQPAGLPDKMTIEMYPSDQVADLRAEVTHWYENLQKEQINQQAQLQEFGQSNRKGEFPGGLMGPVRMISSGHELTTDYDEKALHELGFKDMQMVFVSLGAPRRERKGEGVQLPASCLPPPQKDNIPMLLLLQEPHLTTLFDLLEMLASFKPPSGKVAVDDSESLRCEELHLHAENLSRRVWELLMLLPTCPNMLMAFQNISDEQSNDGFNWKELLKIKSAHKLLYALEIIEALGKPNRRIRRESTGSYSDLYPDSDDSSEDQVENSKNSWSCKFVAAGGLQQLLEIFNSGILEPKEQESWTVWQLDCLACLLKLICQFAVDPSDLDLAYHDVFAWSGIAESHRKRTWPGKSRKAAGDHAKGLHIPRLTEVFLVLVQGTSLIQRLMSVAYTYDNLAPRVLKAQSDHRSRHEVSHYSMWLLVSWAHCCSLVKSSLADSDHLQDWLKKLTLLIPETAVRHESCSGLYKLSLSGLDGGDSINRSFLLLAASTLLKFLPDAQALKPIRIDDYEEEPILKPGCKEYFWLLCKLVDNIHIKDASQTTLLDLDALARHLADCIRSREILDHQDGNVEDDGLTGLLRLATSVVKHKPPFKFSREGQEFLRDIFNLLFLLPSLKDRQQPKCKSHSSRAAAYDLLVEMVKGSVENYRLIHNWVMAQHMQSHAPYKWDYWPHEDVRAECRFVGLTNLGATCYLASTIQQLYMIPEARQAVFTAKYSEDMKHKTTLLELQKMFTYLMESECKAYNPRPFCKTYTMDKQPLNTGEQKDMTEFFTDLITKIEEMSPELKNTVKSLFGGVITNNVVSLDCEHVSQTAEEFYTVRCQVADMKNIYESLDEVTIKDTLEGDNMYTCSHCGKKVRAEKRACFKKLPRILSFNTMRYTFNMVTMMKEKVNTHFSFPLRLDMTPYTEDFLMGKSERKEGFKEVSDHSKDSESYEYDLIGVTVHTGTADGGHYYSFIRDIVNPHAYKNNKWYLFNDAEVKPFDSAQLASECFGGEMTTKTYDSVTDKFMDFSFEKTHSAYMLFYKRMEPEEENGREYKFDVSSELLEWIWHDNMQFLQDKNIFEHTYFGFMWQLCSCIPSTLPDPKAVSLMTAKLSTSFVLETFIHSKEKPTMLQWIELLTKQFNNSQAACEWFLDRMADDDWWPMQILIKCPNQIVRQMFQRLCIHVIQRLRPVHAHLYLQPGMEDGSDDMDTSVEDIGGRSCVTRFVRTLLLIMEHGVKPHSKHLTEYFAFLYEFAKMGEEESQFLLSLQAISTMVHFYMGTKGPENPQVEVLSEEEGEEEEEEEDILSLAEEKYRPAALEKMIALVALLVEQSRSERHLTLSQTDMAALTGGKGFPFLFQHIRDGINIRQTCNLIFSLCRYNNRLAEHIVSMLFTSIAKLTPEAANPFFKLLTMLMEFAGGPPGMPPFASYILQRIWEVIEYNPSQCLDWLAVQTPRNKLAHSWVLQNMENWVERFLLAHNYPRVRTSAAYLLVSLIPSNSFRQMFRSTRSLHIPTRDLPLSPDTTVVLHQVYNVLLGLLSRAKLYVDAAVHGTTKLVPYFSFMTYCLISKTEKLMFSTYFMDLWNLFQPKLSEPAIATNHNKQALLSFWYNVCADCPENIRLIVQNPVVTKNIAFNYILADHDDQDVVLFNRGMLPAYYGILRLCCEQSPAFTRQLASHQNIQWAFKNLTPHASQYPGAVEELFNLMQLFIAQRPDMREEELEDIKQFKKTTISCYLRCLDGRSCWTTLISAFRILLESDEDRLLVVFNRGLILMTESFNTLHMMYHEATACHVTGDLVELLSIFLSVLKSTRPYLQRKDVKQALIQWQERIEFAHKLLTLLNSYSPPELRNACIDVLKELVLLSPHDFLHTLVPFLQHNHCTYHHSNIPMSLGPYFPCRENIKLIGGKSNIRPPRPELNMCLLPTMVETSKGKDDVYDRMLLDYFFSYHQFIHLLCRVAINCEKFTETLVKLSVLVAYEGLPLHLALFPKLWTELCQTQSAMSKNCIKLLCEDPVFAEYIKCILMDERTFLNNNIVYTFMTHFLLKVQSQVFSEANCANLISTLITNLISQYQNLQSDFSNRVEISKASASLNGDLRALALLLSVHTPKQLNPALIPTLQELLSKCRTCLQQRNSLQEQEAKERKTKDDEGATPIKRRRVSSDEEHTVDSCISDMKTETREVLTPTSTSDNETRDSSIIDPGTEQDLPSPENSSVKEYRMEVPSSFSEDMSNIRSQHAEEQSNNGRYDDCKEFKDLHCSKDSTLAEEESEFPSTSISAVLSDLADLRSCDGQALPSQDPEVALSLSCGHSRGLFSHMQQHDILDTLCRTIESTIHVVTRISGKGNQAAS
In short: (§1)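 Fragment (200 µM) or vehicle was incubated for 3 h with triplicate HEK293T lysate samples of 495 µg, which were then treated with Biotin-Ahx-Ub-VS at 0.5 µM final for 1 h. Labelled DUBs were enriched on NeutrAvidin, digested with LysC and trypsin, and analysed by diaPASEF LC-MS/MS. Values are average log2 fragment/vehicle ratios from an unpaired t-test on global-median-normalised Spectronaut label-free quantities, using proteins with ≥2 unique peptides.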

USP36 = molecular target: T1, USP36 (UniProt Q9P275)
T1 sequence (whole entry): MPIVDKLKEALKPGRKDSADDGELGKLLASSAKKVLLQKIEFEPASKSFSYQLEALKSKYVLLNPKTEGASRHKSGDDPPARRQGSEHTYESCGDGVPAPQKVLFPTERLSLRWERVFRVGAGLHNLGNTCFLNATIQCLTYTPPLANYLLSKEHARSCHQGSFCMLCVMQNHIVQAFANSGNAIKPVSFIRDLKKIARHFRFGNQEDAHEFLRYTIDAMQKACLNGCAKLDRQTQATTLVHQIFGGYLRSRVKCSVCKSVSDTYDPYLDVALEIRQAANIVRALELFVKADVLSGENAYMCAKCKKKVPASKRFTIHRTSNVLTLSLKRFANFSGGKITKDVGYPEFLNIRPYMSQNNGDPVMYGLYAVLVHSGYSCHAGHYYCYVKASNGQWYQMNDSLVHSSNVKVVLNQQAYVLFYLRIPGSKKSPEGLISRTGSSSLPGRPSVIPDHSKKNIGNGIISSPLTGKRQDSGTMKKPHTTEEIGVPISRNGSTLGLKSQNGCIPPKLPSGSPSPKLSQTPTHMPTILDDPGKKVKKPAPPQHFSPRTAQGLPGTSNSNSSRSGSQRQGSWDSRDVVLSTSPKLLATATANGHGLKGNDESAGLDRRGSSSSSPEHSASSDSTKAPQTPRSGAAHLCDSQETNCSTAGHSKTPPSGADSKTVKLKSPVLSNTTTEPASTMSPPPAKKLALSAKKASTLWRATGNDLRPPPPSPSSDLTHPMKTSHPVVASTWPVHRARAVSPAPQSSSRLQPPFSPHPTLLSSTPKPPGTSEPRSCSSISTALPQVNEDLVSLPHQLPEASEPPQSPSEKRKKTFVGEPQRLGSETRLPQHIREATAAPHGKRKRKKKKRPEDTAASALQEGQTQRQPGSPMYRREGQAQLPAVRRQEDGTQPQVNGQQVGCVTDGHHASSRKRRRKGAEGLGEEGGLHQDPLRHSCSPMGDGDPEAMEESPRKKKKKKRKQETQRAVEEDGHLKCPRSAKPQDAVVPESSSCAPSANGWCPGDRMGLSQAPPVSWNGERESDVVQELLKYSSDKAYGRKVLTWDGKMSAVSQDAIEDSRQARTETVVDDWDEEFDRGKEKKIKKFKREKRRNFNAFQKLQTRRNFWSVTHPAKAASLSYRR
In short: as §1

USP38 = molecular target: T2, USP38 (UniProt Q8NB14)
T2 sequence (whole entry): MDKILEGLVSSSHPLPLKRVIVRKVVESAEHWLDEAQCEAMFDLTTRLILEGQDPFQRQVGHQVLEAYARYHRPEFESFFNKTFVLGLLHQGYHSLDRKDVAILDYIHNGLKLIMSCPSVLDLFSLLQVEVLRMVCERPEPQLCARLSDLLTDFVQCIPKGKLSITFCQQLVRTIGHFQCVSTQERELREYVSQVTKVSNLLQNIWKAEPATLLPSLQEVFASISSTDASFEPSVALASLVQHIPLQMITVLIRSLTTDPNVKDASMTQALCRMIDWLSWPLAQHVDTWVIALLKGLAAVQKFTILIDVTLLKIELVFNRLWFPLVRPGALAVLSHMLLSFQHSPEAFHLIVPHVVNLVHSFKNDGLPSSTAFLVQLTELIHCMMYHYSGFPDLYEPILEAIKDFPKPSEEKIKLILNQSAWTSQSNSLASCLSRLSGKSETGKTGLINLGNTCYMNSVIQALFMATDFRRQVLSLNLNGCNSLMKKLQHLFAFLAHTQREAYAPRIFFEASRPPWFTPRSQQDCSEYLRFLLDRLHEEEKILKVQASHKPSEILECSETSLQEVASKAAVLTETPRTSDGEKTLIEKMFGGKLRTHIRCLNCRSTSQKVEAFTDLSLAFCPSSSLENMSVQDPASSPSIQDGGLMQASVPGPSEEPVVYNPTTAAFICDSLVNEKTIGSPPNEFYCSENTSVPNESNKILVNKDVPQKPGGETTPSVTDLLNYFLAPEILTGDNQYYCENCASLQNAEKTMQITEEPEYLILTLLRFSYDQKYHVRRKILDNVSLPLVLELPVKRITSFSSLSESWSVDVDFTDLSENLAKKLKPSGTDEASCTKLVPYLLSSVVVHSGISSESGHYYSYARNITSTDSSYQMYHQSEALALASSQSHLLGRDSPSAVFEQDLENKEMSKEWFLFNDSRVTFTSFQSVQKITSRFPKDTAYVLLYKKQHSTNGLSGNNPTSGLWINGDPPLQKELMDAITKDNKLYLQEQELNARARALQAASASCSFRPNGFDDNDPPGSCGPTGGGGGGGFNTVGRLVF
In short: as §1

USP39 = molecular target: T3, USP39 (UniProt Q53GS9)
T3 sequence (whole entry): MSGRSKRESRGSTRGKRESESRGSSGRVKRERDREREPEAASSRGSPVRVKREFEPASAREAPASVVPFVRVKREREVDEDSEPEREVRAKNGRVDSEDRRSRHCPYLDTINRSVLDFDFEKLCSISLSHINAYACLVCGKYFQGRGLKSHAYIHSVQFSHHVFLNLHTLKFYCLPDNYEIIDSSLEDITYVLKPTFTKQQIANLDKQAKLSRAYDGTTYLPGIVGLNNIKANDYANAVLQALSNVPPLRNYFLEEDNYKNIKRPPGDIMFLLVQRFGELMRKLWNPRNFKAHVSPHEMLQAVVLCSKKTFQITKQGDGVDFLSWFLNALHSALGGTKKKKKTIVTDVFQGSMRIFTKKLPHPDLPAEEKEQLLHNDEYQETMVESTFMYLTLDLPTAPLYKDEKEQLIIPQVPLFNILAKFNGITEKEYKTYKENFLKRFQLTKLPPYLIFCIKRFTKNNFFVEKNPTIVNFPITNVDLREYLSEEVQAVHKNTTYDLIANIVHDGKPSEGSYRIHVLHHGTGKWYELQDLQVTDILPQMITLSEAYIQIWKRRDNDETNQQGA
In short: as §1

USP4 = molecular target: T4, USP4 (UniProt Q13107)
T4 sequence (whole entry): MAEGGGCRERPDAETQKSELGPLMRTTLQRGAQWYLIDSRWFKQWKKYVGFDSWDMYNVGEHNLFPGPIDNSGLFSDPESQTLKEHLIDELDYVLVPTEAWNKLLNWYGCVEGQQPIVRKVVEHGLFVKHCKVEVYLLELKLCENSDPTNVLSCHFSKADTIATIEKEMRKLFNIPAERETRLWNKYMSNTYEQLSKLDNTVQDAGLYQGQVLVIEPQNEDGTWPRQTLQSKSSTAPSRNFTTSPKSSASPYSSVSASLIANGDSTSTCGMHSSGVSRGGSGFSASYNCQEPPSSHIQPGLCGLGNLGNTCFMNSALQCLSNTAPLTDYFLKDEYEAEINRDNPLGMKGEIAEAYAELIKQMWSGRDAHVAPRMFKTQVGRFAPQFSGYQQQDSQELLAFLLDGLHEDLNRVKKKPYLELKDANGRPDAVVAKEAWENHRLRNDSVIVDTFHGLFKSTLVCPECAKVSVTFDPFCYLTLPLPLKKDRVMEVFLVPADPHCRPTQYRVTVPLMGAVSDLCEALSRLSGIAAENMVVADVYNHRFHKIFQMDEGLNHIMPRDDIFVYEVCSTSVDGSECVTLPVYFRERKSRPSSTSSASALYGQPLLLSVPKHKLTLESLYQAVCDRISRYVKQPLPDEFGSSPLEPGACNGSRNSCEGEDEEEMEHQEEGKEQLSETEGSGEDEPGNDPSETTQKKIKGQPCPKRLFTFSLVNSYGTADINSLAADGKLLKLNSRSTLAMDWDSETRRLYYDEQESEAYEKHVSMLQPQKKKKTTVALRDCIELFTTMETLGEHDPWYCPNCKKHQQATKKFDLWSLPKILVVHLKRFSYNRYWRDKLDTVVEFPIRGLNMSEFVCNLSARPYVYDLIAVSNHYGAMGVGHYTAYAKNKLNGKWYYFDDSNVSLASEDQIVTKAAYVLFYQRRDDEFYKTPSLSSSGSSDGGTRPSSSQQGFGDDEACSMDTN
In short: as §1

Measured: log2 ratio of Biotin-Ahx-Ub-VS probe labelling

Cc1ccc(CN(CCO)C(=O)CCl)cc1
inactive: USP34 0.0432 | USP36 -0.00999 | USP38 -0.303 | USP39 -0.0925 | USP4 -0.21
